# From PubChem BioAssay (NCATS)
# Results filed as inconclusive are left out. A call without a number means that no potency is given here. The source made the active and inactive calls. Calls follow the shape of the dose curve; as a rule, active = well fitted curve in the direction sought with a large enough effect; inconclusive = small, poorly fitted or top-dose-only effect, or another doubt; inactive = no such curve, though single readings can be large; an effect the other way counts as inactive or inconclusive.
# Assay: qHTS of pediatric cancer cell lines to identify multiple opportunities for drug repurposing: Primary screen for Rh30 cells (AID 1347107); also: nearly all actives have a fitted effect of over 75% in size
# Settings: Rh30 rhabdomyosarcoma viability, CellTiter-Glo luminescence, 48 h; series mostly up to 46 µM
# Outline: (§1)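 Viability after 48 h compound treatment at 37C, 500-1,000 cells/well, read as ATP luminescence with CellTiter-Glo. Primary screens used 11-point (MIPE, 0.78 nM-46 µM) or 8-point (NPC, 0.59 nM-46 µM) final concentrations; follow-up screens used 11-point dilutions.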
row,Structure (SMILES),outcome
1,O=C1c2ccccc2S(=O)(=O)N1CCCCN1CCN(c2ncccn2)CC1,inactive
2,CC(=O)N[C@@H](CC(C)C)C(=O)O,inactive
3,COc1cc(C(=O)NCCCCCC(=O)O)cc(OC)c1OC,inactive
4,CC(=O)OCC(COC(C)=O)OC(C)=O,inactive
5,CC(=O)[C@@]1(O)CC[C@H]2[C@@H]3C[C@H](C)C4=CC(=O)C=C[C@]4(C)[C@@]3(F)[C@@H](O)C[C@@]21C,inactive
6,CN1CCN(C(=O)C2CCCCC2)CC1,inactive
7,Cc1c(C(=O)NCCO)[n+](=O)c2ccccc2n1[O-],inactive
8,CC[C@]12CCCN3CCc4c(n(c5ccccc45)[C@@](O)(C(=O)OC)C1)[C@@H]32,inactive
9,O=C(c1ccccc1)C(O)c1ccccc1 (centres undefined),inactive
10,CC(=O)SC[C@@H](Cc1ccccc1)C(=O)NCC(=O)OCc1ccccc1,inactive
11,C[N+](C)(C)CC[N+]1(C)Cc2c(Cl)c(Cl)c(Cl)c(Cl)c2C1,inactive
12,CCCCC1(COC(=O)CCC(=O)O)C(=O)N(c2ccccc2)N(c2ccccc2)C1=O,inactive
13,FC(F)(F)C(Cl)Br (centres undefined),inactive
14,CC(=O)Nc1ccc(C(=O)O)cc1,inactive
15,CO[C@@]1(NC(=O)C(C(=O)O)c2ccc(O)cc2)C(=O)N2C(C(=O)O)=C(CSc3nnnn3C)CO[C@@H]21 (some centres undefined),inactive

# Assay: qHTS of pediatric cancer cell lines to identify multiple opportunities for drug repurposing: Primary screen for Rh41 cells (AID 1347108);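 also: luminescence drop marks cytotoxic hits; nearly all actives have a fitted effect of over 70% in size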
# Settings: Rh41 rhabdomyosarcoma viability, CellTiter-Glo luminescence, 48 h; series mostly up to 46 µM
# Outline: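 Luminescence from CellTiter-Glo served as readout of metabolically active cells after 48 h compound exposure. Titrations: MIPE 11-point, from 0.78 nM; NPC 8-point, from 0.59 nM (final). Concentration-response curves came straight from the primary screen.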
row,Structure (SMILES),outcome
1,O=C1c2cccc(O)c2C(=O)c2c(O)cccc21,inactive
2,CCCCCOC(=O)Nc1nc(=O)n([C@@H]2O[C@H](C)[C@@H](O)[C@H]2O)cc1F,inactive
3,NC(=O)c1ccc([N+](=O)[O-])cc1Cl,inactive
4,CN(C(=O)c1c(O)c2ccccc2n(C)c1=O)c1ccccc1,inactive
5,COc1nccnc1NS(=O)(=O)c1ccc(N)cc1,inactive
6,COc1ccc(C(=O)N2CCN(CC(=O)N3CCOCC3)CC2)cc1,inactive
7,CCc1cccc(CC)c1NC(=O)CN(CC(=O)O)CC(=O)O,inactive
8,CNCc1ccccc1,inactive
9,COc1cc(O)cc(O)c1,inactive
10,O=C(O)Cn1c(C(=O)Nc2nc(-c3ccccc3Cl)cs2)cc2ccccc21,inactive
11,CCCC(O)C(CC)CO (centres undefined),inactive
12,Cc1onc(-c2ccccc2)c1-c1ccc(S(N)(=O)=O)cc1,inactive
13,Cc1[nH]c(C)c(Cl)c(=O)c1Cl,inactive
14,O=C(Cn1ccnc1[N+](=O)[O-])NCc1ccccc1,inactive
15,CN(C/C=C/C#CC(C)(C)C)Cc1cccc2ccccc12,inactive
16,CCS(=O)(=O)CCn1c([N+](=O)[O-])cnc1C,inactive
17,Cc1ccc2c(c1)c1c3n2CCNC3CCC1 (centres undefined),inactive
18,C=CCOc1ccccc1OCC(O)CNC(C)C (centres undefined),inactive
19,O=C(O)c1ccccc1OP(=O)(O)O,inactive

row,Structure (SMILES),outcome
1,CCCOC(=O)c1ccc(N)cc1,inactive
2,C[C@H]1COc2c(C3(N)CC3)c(F)cc3c(=O)c(C(=O)O)cn1c23,inactive
3,CCN[C@H]1CN(CCCOC)S(=O)(=O)c2sc(S(N)(=O)=O)cc21,inactive
4,CC(=O)Nc1ccccc1,inactive
5,O=C1c2ccccc2S(=O)(=O)N1CCCCN1CCN(c2ncccn2)CC1,inactive
6,CC(=O)N[C@@H](CC(C)C)C(=O)O,inactive
7,COc1cc(C(=O)NCCCCCC(=O)O)cc(OC)c1OC,inactive
8,CC(=O)OCC(COC(C)=O)OC(C)=O,inactive
9,CC(=O)[C@@]1(O)CC[C@H]2[C@@H]3C[C@H](C)C4=CC(=O)C=C[C@]4(C)[C@@]3(F)[C@@H](O)C[C@@]21C,inactive
10,CN1CCN(C(=O)C2CCCCC2)CC1,inactive
11,Cc1c(C(=O)NCCO)[n+](=O)c2ccccc2n1[O-],inactive
12,CC[C@]12CCCN3CCc4c(n(c5ccccc45)[C@@](O)(C(=O)OC)C1)[C@@H]32,inactive
13,O=C(c1ccccc1)C(O)c1ccccc1 (centres undefined),inactive
14,CC(=O)SC[C@@H](Cc1ccccc1)C(=O)NCC(=O)OCc1ccccc1,inactive
15,C[N+](C)(C)CC[N+]1(C)Cc2c(Cl)c(Cl)c(Cl)c(Cl)c2C1,inactive
16,CCCCC1(COC(=O)CCC(=O)O)C(=O)N(c2ccccc2)N(c2ccccc2)C1=O,inactive
17,FC(F)(F)C(Cl)Br (centres undefined),inactive
18,CC(=O)Nc1ccc(C(=O)O)cc1,inactive
19,CO[C@@]1(NC(=O)C(C(=O)O)c2ccc(O)cc2)C(=O)N2C(C(=O)O)=C(CSc3nnnn3C)CO[C@@H]21 (some centres undefined),inactive

# Assay: qHTS of pediatric cancer cell lines to identify multiple opportunities for drug repurposing: Confirmatory screen for NB1643 cells (AID 1347109); also: nearly all actives have a fitted effect of over 45% in size
# Settings: NB1643 neuroblastoma cell viability; series mostly up to 45.9 µM
# Outline: as §1
row,Structure (SMILES),Potency
1,O=C(Cn1ccnc1[N+](=O)[O-])NCc1ccccc1,inactive
2,COc1cc(C(=O)NCCCCCC(=O)O)cc(OC)c1OC,inactive
3,CC(=O)[C@@]1(O)CC[C@H]2[C@@H]3C[C@H](C)C4=CC(=O)C=C[C@]4(C)[C@@]3(F)[C@@H](O)C[C@@]21C,inactive

# Assay: qHTS of pediatric cancer cell lines to identify multiple opportunities for drug repurposing: Confirmatory screen for A673 cells (AID 1347110);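 also: cells exposed to compound for 48 h before the viability read; nearly all actives have a fitted effect of over 65% in size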; also: potency is read from the fitted curve at half-maximal effect
# Settings: A673 Ewing sarcoma cell viability; series mostly up to 45.9 µM
# Outline: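 A673 cells seeded at 500-1,000 cells/well, rested 5 h, then dosed; primary MIPE 11-point (0.78 nM to 46 µM), NPC (0.59 nM to 46 µM); confirmatory 11-point. CellTiter-Glo luminescence after 48 h.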
row,Structure (SMILES),Potency
1,O=C(Cn1ccnc1[N+](=O)[O-])NCc1ccccc1,1170 nM (active)
2,COc1cc(C(=O)NCCCCCC(=O)O)cc(OC)c1OC,inactive
3,CC(=O)[C@@]1(O)CC[C@H]2[C@@H]3C[C@H](C)C4=CC(=O)C=C[C@]4(C)[C@@]3(F)[C@@H](O)C[C@@]21C,inactive
